Screening results from PubChem.
NPSR antag: neuropeptide S receptor (human) antagonism, cAMP. Q6W5P4. CHO-NPSR cells, cAMP TR-FRET, antagonist mode. Potency, µM (doses to about 38.3 µM), for inactives: top-dose activity change, negative = inhibition, usual class: inhibitors. 220,000 compounds, 1% hits. AID 1461; note: potency is the fitted concentration of half-maximal effect; nearly all actives have a fitted effect of over 50% in size
Target sequence (Q6W5P4 whole entry, looked up): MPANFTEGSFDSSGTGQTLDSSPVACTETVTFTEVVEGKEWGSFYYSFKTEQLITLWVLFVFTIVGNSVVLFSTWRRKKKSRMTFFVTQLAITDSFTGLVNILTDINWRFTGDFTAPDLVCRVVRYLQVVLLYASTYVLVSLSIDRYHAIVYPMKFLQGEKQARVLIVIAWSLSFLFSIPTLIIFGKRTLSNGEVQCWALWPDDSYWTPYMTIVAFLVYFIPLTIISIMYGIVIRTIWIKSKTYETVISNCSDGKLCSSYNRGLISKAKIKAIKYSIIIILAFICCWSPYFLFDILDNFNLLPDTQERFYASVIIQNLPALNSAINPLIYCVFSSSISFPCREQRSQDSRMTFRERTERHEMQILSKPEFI
Tau FP inhib: tau fibrillization inhibition (FP) | K18 P301L tau heparin fibrillization, Alexa594 FP, 6 h | Potency, µM (top dose mostly 57.7 µM), for the others: at the top dose activity, negative = inhibition, usual class: inhibitors | 280,000 compounds, 0.39% hits | AID 1468; note: potency is the fitted concentration of half-maximal effect; nearly all actives have a fitted effect of over 55% in size
Target sequence (P10636 561-689 P618L limits assumed): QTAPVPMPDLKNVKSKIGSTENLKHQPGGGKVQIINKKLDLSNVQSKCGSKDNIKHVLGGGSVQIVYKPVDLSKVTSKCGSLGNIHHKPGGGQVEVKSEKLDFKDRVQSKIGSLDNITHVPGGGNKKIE
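Human tau K18 […] P301L fragment, 15 uM unlabeled plus 0.24 uM Alexa 594-labeled tau (final), with compound and 20 uM heparin in 100 mM sodium acetate pH 7; 6 hr at 37 C, then Alexa 594 FP read.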
KDM4E inh: blocks human JMJD2E demethylase activity; B2RXH2; JMJD2E catalytic domain, FDH-coupled NADH fluorescence (FDH is formaldehyde dehydrogenase); Potency, µM (series often up to 57.1 µM), without a hit: at the top dose activity change, negative = inhibition, actives largely listed as inhibitors; 230,000 compounds, 1.6% hits; AID 2147; active = well fitted inhibition curve with a large enough effect, not every such curve was filed as active; inconclusive = small, poorly fitted or top-dose-only effect, or another doubt; inactive = no such curve, though single readings can be large or run the other way;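 note: potency is the fitted concentration of half-maximal effect; 0% = wells with enzyme and -100% = buffer wells without enzyme; nearly all actives have a fitted effect of over 50% in size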
Tau fibril ThT: blocks human tau fibril formation measured by thioflavin T; P10636; recombinant tau K18 P301L, heparin-induced fibrillization, ThT fluorescence; Potency, µM (series often up to 57.4 µM), without a hit: at the top dose activity, negative = inhibition, most hits filed as inhibitors; 270,000 compounds, 2.1% hits; AID 1460; note: potency is the fitted concentration of half-maximal effect; nearly all actives have a fitted effect of over 55% in size
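Heparin-induced (20 uM) aggregation of recombinant human K18 P301L tau, 15 uM unlabeled with 0.24 uM labeled, pH 7 acetate buffer, 6 hr at 37 C with compound. Fibrils quantified by 30 uM ThT fluorescence after 1 hr ambient incubation.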
PNC assembly inh: perinucleolar compartment assembly inhibition; PC3M PTB-GFP, PNC prevalence imaging, 16 h; stronger effect = lower value; activity change (PNC), negative = inhibition, % at 10 µM; 140,000 compounds, 3.1% hits; AID 2417;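 active = readout at or below -70, meaning at least 70% loss of cells showing the perinucleolar compartment, a nuclear body marking cancer cells; inconclusive = readout between -30 and a set limit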;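 note: plate controls were DMSO wells for no effect and camptothecin positive control wells for full effect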
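Compounds are pinned in duplicate onto adhered PC3M cells stably expressing GFP-tagged PTB and incubated 16 h at 37 C. Cells are then fixed, nuclei stained with Hoechst, and PNC-positive cells counted.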
Tau fluor counter: counter-screen for tau fibril formation inhibitors. tau K18 P301L Alexa594 fluorescence, heparin fibrillization. Potency, µM (highest dose often 57.7 µM), without a hit: at the top dose activity change, negative = decrease. 280,000 compounds, 0.93% hits. AID 1463; note: potency is the fitted concentration of half-maximal effect; nearly all actives have a fitted effect of over 55% in size
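Human tau K18 P301L (15 uM unlabeled, 0.24 uM Alexa 594-labeled) in 100 mM sodium acetate pH 7 with 20 uM heparin, 6 hr at 37 C. ThT 30 uM added, 1 hr ambient; Alexa 594 FP and total fluorescence read at 555/632 nm.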
* hit, by the source's call; ? = inconclusive; . = not tested or not shown; [ ] = another dose, or the depositor's remark. Compounds with a hit are over-represented: about 5.1% of the library has one in this group of screens. Unless noted, calls come from the whole dose curve; as a rule, active = well fitted curve in the direction sought with a large enough effect; inconclusive = small, poorly fitted or top-dose-only effect, or another doubt; inactive = no such curve, though single readings can be large; an effect the other way counts as inactive or inconclusive. Unless noted, % is set by controls: 0 for no effect and ±100 for the full control effect.

SMILES | NPSR antag | Tau FP inhib | KDM4E inh | Tau fibril ThT | PNC assembly inh | Tau fluor counter
CCc1ccc(NC(=O)CSc2nc3nccnc3c(=O)n2CCc2c[nH]c3ccccc23)cc1 | . | -12% | . | 3% | . | -22%
Nc1nc(Nc2ccc(Cl)cc2)nc(NCc2ccco2)c1[N+](=O)[O-] | ? | 16µM* | -1% | ? | . | ?
CCC(=O)N1CCc2cc(Br)cc(S(=O)(=O)CCC(=O)NCc3cccc(OC)c3)c21 | . | 3% | . | -13% | . | -20%
Cc1ccccc1Cn1c(=O)n(CC2CCC(C(=O)N3CCC(C)CC3)CC2)c(=O)c2sccc21 (stereo not given) | . | 0% | . | -14% | . | -10%
N#Cc1ccc(NC(=O)COCc2cc(-c3ccc(F)cc3)on2)cc1 | . | -19% | . | -9% | . | -25%
O=[N+]([O-])c1cccnc1N1CCC(c2cc(-c3ccc(Cl)cc3Cl)n[nH]2)CC1 | ? | -9% | -4% | 13µM* | -15 | ?
N#Cc1cn(Cc2cccc(Cl)c2)c2ccccc12 | -21%[46.1 µM] | -3% | ? | -4% | -103* | -24%
O=C1c2ccccc2C(=O)C1c1ccnc2ccccc12 | 10%[46.1 µM] | -4% | 1% | 1.8µM* | -20 | -7%
Cc1ccc(Cl)cc1NC1=C/C(=N\S(=O)(=O)c2cccs2)c2ccccc2C1=O | ? | -2% | ? | 4.5µM* | -3 | ?
CNc1oc(-c2ccccc2Cl)nc1P(=O)(c1ccccc1)c1ccccc1 | ? | -1% | ? | ? | ? | -17%
CC(C)OC(=O)Cn1nnc(-c2ccccc2)n1 | -11%[46.1 µM] | -6% | -1% | -13% | -9 | -10%
CCN1CC2=C(OC(N)=C(C#N)C2c2cccs2)/C(=C\c2cccs2)C1 (stereo not given) | ? | -13% | ? | 14µM* | 3 | ?
COc1ccccc1N(CC(=O)NCc1ccccc1)C(=O)CCC(=O)Nc1ccccn1 | -3%[46.1 µM] | 9% | -3% | 3% | -100* | 3%
O=c1[nH]n2c(=O)c3c([nH]c2c1N=Nc1cccc(Cl)c1)CCCC3 | 10µM* | -6% | 1% | 2.8µM* | -18 | ?
COc1ccc(-c2nc(SCC(=O)Nc3nccs3)c(-c3ccc(Cl)cc3)[nH]2)cc1 | -19% | 5% | 2% | 3% | 10 | 0%
CCOc1ccc(-c2nc(N)ncc2Oc2ccccc2Br)c(O)c1 | ? | ? | 0% | -6% | 53 | ?
Cc1cccc(Cn2c(SCc3ccc(C(=O)NCc4ccccc4F)cc3)nc3ccncc32)c1 | . | 6% | . | 6% | . | -20%
O=S(=O)(Nc1ccc(Cl)cc1)c1ccc(NS(=O)(=O)c2ccc3c(c2)OCCO3)cc1 | . | 14µM* | . | 14% | . | ?
CCN(CC)c1ccc(/C=C(/C#N)C(=O)NCc2ccccc2)o1 | -17% | 0% | ? | ? | -90* | -28%
COc1ccc(OC)c(Nc2nc(NCCC(C)C)nc(N)c2[N+](=O)[O-])c1 | ? | -9% | -6% | 25µM* | . | 20µM*[quencher]
CCOc1ccc(-c2cc(-c3nc(-c4cc(OC)c(OC)c(OC)c4)no3)[nH]n2)cc1Cl | . | 7% | . | ? | . | -16%
Cc1ccc(-n2nc3c(N4CCC(C(=O)NC5CCCCC5)CC4)nnc(C)c3c2C)cc1 | . | -11% | . | -3% | . | -2%
Cc1nc2ccc(-c3nc4cc(N)ccc4o3)cc2[nH]1 | 13%[46.1 µM] | -1% | ? | ? | 9 | -23%
CCOC(=O)c1oc2ccccc2c1CN1CCN(C(=O)c2ccccc2)CC1 | -11% | 5% | 8% | -6% | -109* | -8%
Cc1cc(C)n(/N=C/c2cccs2)c(=O)c1C#N | 7% | 0% | -7% | -9% | -98* | -5%
SMILES | NPSR antag | Tau FP inhib | KDM4E inh | Tau fibril ThT | PNC assembly inh | Tau fluor counter
S=C(NNc1ccc2ccccc2c1)NC1CCCCC1 | -37% | ? | 11µM* | 25µM* | -17 | ?
CCOC(=O)c1cc(NC(=O)c2ccccc2)c(=O)oc1C(F)(F)F | 6% | -17% | -2% | 1% | . | 2%
O=C1c2ccccc2-c2nnc(-c3ccc(O)cc3)cc21 | -24% | 15% | 3% | 5µM* | . | ?
CCOc1ccc(NC(=O)c2ccccc2CO)cc1 | 3%[46.1 µM] | 5% | -13% | -11% | 9 | -9%
CC(=O)N1CCN(C(=S)c2ccc(Cl)cc2)CC1 | 24% | -3% | 5% | 6% | 96 | 0%
COC(=O)C1=C(N)OC2=C(C(=O)CCC2)C1c1cccnc1 (stereo not given) | 22% | 3% | -6% | 0% | . | 9%
O=C(COc1ccc(F)cc1)Nc1ccc(Cl)c(-c2nc3ccccc3[nH]2)c1 | . | 28µM* | . | -2% | . | ?
CCOc1ccc(-c2[nH]ncc2-c2ccc(OC)c(OC)c2)c(O)c1 | -29%[46.1 µM] | 1% | 11% | 9% | -25 | 1%
Cc1cc(NS(=O)(=O)Cc2ccccc2)cc(C)c1OCC(=O)N1CCOCC1 | -7%[46.1 µM] | 5% | 0% | -6% | -96* | 1%
CC(C)c1ccc(-n2c(-c3ccccc3)c[n+]3c2CCc2ccccc2-3)cc1 | 10µM* | 8% | 3% | -7% | . | -2%
COc1cc(/C=C2/S/C(=N/S(=O)(=O)Cc3ccccc3)NC2=O)c([N+](=O)[O-])cc1OC | -6%[7.67 µM] | -6% | -10% | ? | . | -10%
Cc1ccc(N=C2NC(=O)/C(=C/c3cn(C)c4ccccc34)S2)cc1C | -35% | 15% | -4% | 4µM* | 25 | ?
COc1ccc(CCNC(=O)c2cc3n(n2)CCCN(Cc2ccc(C)cc2)C3=O)cc1OC | . | -3% | . | -8% | . | -2%
CCC(C)NC(=O)Cn1c(=O)n(-c2cc(OC)cc(OC)c2)c(=O)c2ccccc21 (stereo not given) | . | -4% | . | -6% | . | -13%
CCN(CC)c1ccc(N=Cc2ccc([N+](=O)[O-])o2)cc1 | -50% | 11µM* | 2.8µM* | 10µM* | ? | ?
CCOP(=O)(OCC)C(NC(=O)c1cc([N+](=O)[O-])cc([N+](=O)[O-])c1)C(F)(F)F (stereo not given) | 10% | ? | -7% | 25µM* | . | ?
CN(C)c1ccc(N/C=C/C(=O)c2ccco2)cc1 | ? | ? | 6% | 2µM* | ? | ?
CN(C)c1ccc(C=Nc2ccc(N(C)C)cc2)cc1 | ? | 28µM* | 20µM* | 11µM* | 41 | ?
CCOC(=O)COC(=O)c1ccc(Oc2cc(C)nc(SC)n2)cc1 | -14%[46.1 µM] | 1% | -2% | ? | 31 | -13%
O=Cc1sc(=O)n(Cc2cccc(C(=O)O)c2)c1Cl | -59% | 10µM* | 9% | 13µM* | . | -9%
COC(=O)C(N)Cc1ccc(O)cc1 (stereo not given) | 5%[46.1 µM] | 4% | 1% | -2% | 1 | -4%
